# A selection: hits, their analogues and other compounds. The true share with any hit is near 7.9%.
# KB-3-1 cytotox – qHTS assay for MDR1-selective chemotherapeutics: Primary screen using the parental adenocarcinoma cell KB-3-1; hit rate 1.4% among 400,000; KB-3-1 viability, CellTiter-Glo ATP luminescence, 72 h; Potency, µM (top dose mostly 46.1 µM), hits mostly cytotoxic; AID 1347075, 2019; further: on the % scale 0 is the no-effect control and ±100 the full control effect; nearly all actives have a fitted effect of over 60% in size
#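 Screening of KB-3-1 cells (DMEM, 10% FBS, phenol-red free) ran from lowest to highest compound concentration; after 72 h at 37 °C viability was read luminescently and curves fitted.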
# KB-V1 cytotox – qHTS assay for MDR1-selective chemotherapeutics: Primary screen using the drug-selected MDR subline cells KB-V1 | KB-V1 MDR cells viability, CellTiter-Glo, 72 h | Potency, µM (highest dose often 46.1 µM), actives largely listed as cytotoxic | hit rate 3.4% among 400,000; further: on the % scale 0 is the no-effect control and ±100 the full control effect; nearly all actives have a fitted effect of over 60% in size
#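 KB-V1 MDR subline cells in DMEM (phenol-red free, 10% FBS) exposed to compounds in qHTS concentration series for 72 h at 37 degrees C. Viability read by CellTiter-Glo luminescence; concentration-effect curves fitted after normalization and correction.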
# MCF10A rerep – A quantitative high throughput screen for small molecules that induce DNA re-replication in MCF 10a normal breast cells. MCF 10A DNA re-replication, Hoechst nuclear intensity, 48 h. Potency, µM (top dose mostly 46.1 µM), inactives show top-dose activity, positive = re-replication, most hits filed as activators. hit rate 2.9% among 350,000. AID 624296, 2012; further: % of control where 0% means no effect; nearly all actives have a fitted effect of over 50% in size
# SW480 rereplic – A quantitative high throughput screen for small molecules that induce DNA re-replication in SW480 colon adenocarcinoma cells | SW480 DNA re-replication, Hoechst DNA content imaging, 48 h | Potency, µM (highest dose often 46.1 µM), without a hit: top-dose re-replication activation, hits mostly activators | hit rate 1.8% among 340,000 | AID 624297, 2012; further: % of control where 0% means no effect; nearly all actives have a fitted effect of over 55% in size
#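 Readout is total intensity of Hoechst-stained nuclei, excited at 405 nm and collected at 500-530 nm. Compound treatment lasted 48 hr at 37 C in 5% CO2 before staining.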
# HT1080-NT tox – qHTS for induction of synthetic lethality in tumor cells producing 2HG: qHTS for the HT-1080-NT fibrosarcoma cell line. HT-1080-NT fibrosarcoma viability, CellTiter-Glo ATP luminescence, 48 h. Potency, µM (highest dose often 46.1 µM), inactives show top-dose activity, negative = less viability, usual class: cytotoxic. hit rate 1.6% among 360,000;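 further: NT is the 2HG producing partner of a matched IDH1 knockdown line; 0% = DMSO-treated cells and -100% = media-only wells without cells; nearly all actives have a fitted effect of over 55% in size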
#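 750 cells/well, RPMI + 5% FBS; 2 h settle, compound pin-transfer, 48 h at 37 degrees C. CellTiter-Glo 10 min RT, luminescence. Normalized to DMSO and media-only wells.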
# HT1080 IDH1KD tx – qHTS for induction of synthetic lethality in tumor cells producing 2HG: qHTS for the HT-1080-IDH1KD cell line; HT-1080 IDH1 knockdown viability, ATP luminescence, 48 h; Potency, µM (doses to about 46.1 µM), for the others: at the top dose activity, negative = toxicity, hits mostly cytotoxic; hit rate 2% among 360,000;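 further: 0% = DMSO wells and -100% = cell-free medium wells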
#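 Cytotoxicity counter-line: IDH1KD HT-1080, 48 h, CellTiter-Glo. Curves classed by r2, magnitude and activity.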
# Active calls of the source: *; i = inactive; ? = inconclusive; . = no result shown; ! = a repeat was not active; [ ] = remark or other dose. The call rests on the fitted dose curve; in most records, active means well fitted curve in the direction sought with a large enough effect; inconclusive means small, poorly fitted or top-dose-only effect, or another doubt; inactive means no such curve, though single readings can be large; an effect the other way counts as inactive or inconclusive. Potency means the concentration at half of the fitted maximal effect.
SMILES,KB-3-1 cytotox,KB-V1 cytotox,MCF10A rerep,SW480 rereplic,HT1080-NT tox,HT1080 IDH1KD tx
COc1ccccc1CN(Cc1nc2ccccc2c(=O)[nH]1)C(=O)Nc1cccc(C)c1,i,?,-5%,14%,7.1µM*,3.5µM*
Cc1nc2sc(C(c3ccco3)N3CCN(c4ccccc4F)CC3)c(O)n2n1 (stereo unspecified),i,i,18µM*,17%,9%,6%
COc1cc2c(cc1OC)C(C)N(C(=O)c1cc(C)on1)CC2 (stereo unspecified),?,4.6µM*,1.3µM*,0.73µM*,?,1.5µM*
O=C(Nc1nnc(SCC(=O)N2CCCc3ccccc32)s1)c1cccc2ccccc12,i,i,-2%,-4%,-17%,-15%
O=C(N/N=C\c1ccc(Sc2ccccn2)o1)c1cccc(Br)c1,i,23µM*,?,6%,-11%,2%
COc1ccc(/C=N\NC(=O)c2ccccc2OC)cc1COc1ccccc1C,i,i,12%,2%,-8%,-1%
O=[N+]([O-])c1ccc(S(=O)(=O)c2cccc(C(F)(F)F)c2)nc1,?,?,5.2µM*,4.1µM*,10µM*,7.3µM*
Cc1ccc(C(=O)Cc2nc3ccccc3[nH]2)cc1,i,i,0%,19%,3%,-30%
CCCN(CCC)CCc1cccc2c1CC(=O)N2,.,.,?,-8%,.,.
CC1=NNC(=O)/C1=C\c1cn(-c2ccccc2)nc1-c1ccc(F)cc1,i,?,4.6µM*,?,10µM*,5.8µM*
COc1c(C)cc(C(O)c2ncc(-c3cccc4ccccc34)[nH]2)cc1C (stereo unspecified),?,i,.,.,?,?
COC(=O)CC1COc2ccccc2N1S(=O)(=O)c1ccc(Br)cc1 (stereo unspecified),i,?,28%,10µM*,-10%,8%
CC[C@]12c3[nH]c4ccc(Cl)cc4c3CCN1C(=O)[C@@H](CC(=O)NCCN1CCOCC1)C[C@@H]2C(=O)N1CCN(C(=O)c2ccco2)CC1,i,i,-1%,-25%,0%,0%
Nc1nc2ccc(Cl)cc2cc1C(=O)NCCc1ccc(O)cc1,?,?,.,.,-15%,?
CN(c1ccc(F)cc1)S(=O)(=O)c1ccc(Cl)c(C(=O)NCC2CCCO2)c1 (stereo unspecified),i,?,2%,-3%,-10%,-9%
O=C(OCc1cc2ccccc2[nH]c1=O)c1ccco1,i,i,-5%,-2%,0%,13%
Cc1cc(C)nc(Sc2ncnc(N)c2[N+](=O)[O-])n1,?,i,21µM*,?,?,?
CC(C)OC(=O)/C(=C\c1ccc2c(c1)c1ccccc1n2C)NC(=O)c1ccccc1,i,?,?,2%,0%,1%
CC(C)n1c(N2CCN(S(=O)(=O)c3cccc([N+](=O)[O-])c3)CC2)nc2ccccc21,i,18µM*,-4%,4%,-24%,-26%
O=c1c2c(-c3ccc(Cl)cc3)ccnc2[nH]n1-c1ccccc1,i,i,.,.,.,.
O=C(COc1ccc(-n2ccnc2)cc1)Nc1cccc(F)c1,?,?,-3%,-18%,?,?
C=CCn1c(NC(=O)c2ccccc2Cl)c(C#N)c2nc3ccccc3nc21,?,8.2µM*,16µM*,18µM*,-23%,-27%
COC(=O)c1ccccc1NC1=C/C(=N\S(=O)(=O)c2cccs2)c2ccccc2C1=O,?,18µM*!,18µM*,4.6µM*,21µM*,6.3µM*
Cc1c(Cl)cccc1-c1ccc(/C=C(\C#N)c2nc3ccccc3[nH]2)o1,i,i,.,.,.,.
O=C(c1ccccc1)c1cc2cc(Cl)ccc2[nH]1,i,i,4%,-3%,-19%,-11%
SMILES,KB-3-1 cytotox,KB-V1 cytotox,MCF10A rerep,SW480 rereplic,HT1080-NT tox,HT1080 IDH1KD tx
C=CCNC(=S)N/N=C/c1ccc(-c2ccc(Cl)cc2Cl)o1,i,i,13µM*,16µM*,?,?
CN(C)c1ccc(NC(=O)Cn2cc(S(=O)(=O)Cc3cccc(Cl)c3)c3ccccc32)cc1,i,i,.,.,.,.
N#Cc1nc(COc2ccc(-c3ccccc3)cc2)oc1NCCCN1CCOCC1,?,i,11µM*,?,?,?
O=C(Nc1ccc(OCC(F)(F)C(F)F)c(C(F)(F)F)c1)c1ccccc1O,?,?,12µM*,?,16µM*,13µM*
Cc1cc2oc(C(=O)Nc3sc4c(c3C(=O)NCc3ccccc3)CCCC4)cc(=O)c2cc1C,i,i,.,.,.,.
CSc1ccc(Cn2c(C)c(C(=O)NCc3ccc4c(c3)OCCO4)sc2=O)cc1,i,18µM*,.,.,0%,-30%
COc1cc2c(cc1OC)C(c1ccc(-c3ccc(Cl)cc3Cl)o1)=NCC2,23µM*,2.6µM*,?,?,?,23µM*
CCOC(=O)C1=C(C)NC(=O)NC1c1ccc(N2CCC(c3ccccc3)=N2)cc1 (stereo unspecified),i,i,?,23µM*,5%,1%
COc1cc2c(cc1OC)C(c1ccc(-c3ccccc3Cl)o1)=NCC2,i,i,?,?,?,13µM*
Cc1cccc2cc(C#N)c(NCCNC(=S)NCCCN3CCOCC3)nc12,i,i,?,13%,?,-20%
CC1CCCCN1C(=O)CSc1nnc(-c2ccccc2O)o1 (stereo unspecified),13µM*,?,11%,?,-10%,-20%
COc1ccc(OC)c(S(=O)(=O)ON2C(=O)c3ccccc3C2=O)c1,?,i,6.5µM*,?,?,4.1µM*
O=C(c1cccnc1)N1CCN(C/C=C/c2ccccc2)CC1,i,i,6%,-9%,21%,19%
C/C(=N\NC(=O)c1ccc(C)cc1)c1c(C)[nH]n(-c2ccccc2)c1=O,?,?,7%,?,?,15µM*
CCCCCC(=O)Nc1cccc(C2=NOC3(C2)C[C@@H](C(N)=O)N(C(=O)CC(c2ccccc2)c2ccccc2)C3)c1 (stereo partly specified),16µM*,i,?,4%,-22%,?
CC(=O)Nc1ccc(C)cc1-c1nc2ccccc2n(CC(=O)c2ccc(Cl)cc2)c1=O,i,i,.,.,.,.
O=c1oc2ccc3ccccc3c2cc1-c1nc2ccccc2o1,i,i,?,18µM*,-1%,6%

# Source: PubChem (National Center for Advancing Translational Sciences (NCATS))
